Measurements as given in PubChem BioAssay (NCI).
The panel holds about 79,000 compounds, 15% with a hit somewhere; the sample as a whole holds those more often. Activity calls are given as the source filed them. No stated cut-off is given here; in the data, active means growth inhibition above about 70%; inactive means the rest. Where a SMILES comes first, the peptide text is derived from it.

Tests used:
[1] = NCI Yeast Anticancer Drug Screen. Data for the rad50 strain (AID 155);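 further: 0% = growth of vehicle-only cultures of the same strain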; conditions: S. cerevisiae rad50 strain growth inhibition; at 50.0 µM; stronger effect = higher value
In short: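 Vehicle-treated cultures provide the reference for the growth inhibition reported for compound-exposed, repair-deficient yeast.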

[2] = NCI Yeast Anticancer Drug Screen. Data for the mec2-1 strain (AID 157); conditions: S. cerevisiae mec2-1 strain, at 50.0 µM, stronger effect = higher value
In short: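 mec2-1 yeast strain, carrying an alteration in DNA damage repair or cell cycle control, was exposed to compounds; growth inhibition was measured relative to vehicle-treated controls.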

[3] = NCI Yeast Anticancer Drug Screen. Data for the sgs1 mgt1 strain (AID 161);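 further: 0% = growth of cultures given vehicle only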; conditions: S. cerevisiae sgs1 mgt1 strain, at 50.0 µM, stronger effect = higher value
In short: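 Percent growth inhibition was derived by comparing compound-exposed mutant yeast with vehicle-exposed cultures. The strain carries alterations in DNA damage repair.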

[4] = NCI Yeast Anticancer Drug Screen. Data for the cln2 rad14 strain (AID 165);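 further: 0% = growth equal to vehicle treated cultures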; conditions: S. cerevisiae cln2 rad14 strain, at 50.0 µM, stronger effect = higher value
In short: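 Yeast carrying cln2 and rad14 alterations (cell cycle control and DNA damage repair) were exposed to compounds. Growth inhibition was measured against vehicle-treated controls.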

[5] = NCI Yeast Anticancer Drug Screen. Data for the bub3 strain (AID 167); conditions: S. cerevisiae bub3 mutant strain, at 50.0 µM, stronger effect = higher value
In short: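 Mutant yeast screening strain plus compound; vehicle-treated cultures serve as the 0% inhibition reference.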

[6] = NCI Yeast Anticancer Drug Screen. Data for the mlh1 rad18 strain (AID 175); conditions: S. cerevisiae mlh1 rad18 strain growth inhibition; at 50.0 µM; stronger effect = higher value
In short: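 Growth inhibition of the yeast strain was measured after compound exposure and expressed relative to vehicle-treated controls. The strain carries defined defects in DNA damage repair.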

Measured: growth inhibition

O=C(NC12OC3CC(CC(C3)O1)O2)NC12OC3CC(CC(C3)O1)O2
inactive: [1] 3.6% | [2] 0.35% | [3] 14.2% | [4] -3.85% | [5] -30.3% | [6] 2.2%

Cc1ccc(C(=O)c2ccccc2)cc1
inactive: [1] 26.1% | [2] 23.5% | [3] -11.8% | [4] -8.75% | [5] -0.6% | [6] -1.7%

CC(c1ccccc1)n1cnc2c(Cl)ncnc21 (stereo not given)
inactive: [1] 5% | [2] -16.7% | [3] 5.05% | [4] -0.5% | [5] 6.3% | [6] -17.2%

CC(C)(C)/C=C/N=NNc1ccccc1C(=O)NC(C)(C)C
inactive: [1] 9.5% | [2] 0.2% | [3] 1.8% | [4] -54.5% | [5] -2% | [6] 12.1%

C=CCNC(=O)CS(=O)(=O)c1ccc(C)cc1
inactive: [1] 0.1% | [2] -10.3% | [3] -0.35% | [4] 15.3% | [5] 3.05% | [6] 10.6%

CCOC(=O)C(C)(C)Oc1ccc2c(-c3ccccc3)cc(=O)oc2c1
inactive: [1] -9.15% | [2] -8.4% | [3] 0.15% | [4] -13.1% | [5] -19.8% | [6] -25.6%

Cc1cc(=O)c2ccccc2n1CCCCCCCCCCn1c(C)cc(=O)c2ccccc21
inactive: [1] -12.1% | [2] -0.25% | [3] -17% | [4] -21.9% | [5] -26.6% | [6] 26.4%

O=C(C(=Cn1c(=O)cc[nH]c1=S)C(=O)c1ccccc1)c1ccccc1
inactive: [1] -14.7% | [2] -19.4% | [3] -27.6% | [4] 2.95% | [5] -15.6% | [6] -9.7%

CC1CCCN(C(=O)/C=C/c2ccccc2)C1 (stereo not given)
inactive: [1] 9.25% | [2] -19.2% | [3] -6.45% | [4] -45.8% | [5] 6.3% | [6] -3.8%

CCOc1cc2ccc3c4cc(OC)c(OC)cc4cnc3c2cc1OCC
inactive: [1] -16.9% | [2] -17.4% | [3] -12.7% | [4] -0.4% | [5] -9.4% | [6] -18.9%

CC(=O)NC(C(=O)N1CCCC1C(=O)O)C(C)C (stereo not drawn) (Ac-Val-Pro-OH; configuration not given here)
inactive: [1] 7.9% | [2] -3.15% | [3] -6.65% | [4] 1.7% | [5] -19.1% | [6] 0.6%

C=C(Cl)C(Cl)(CBr)CCC(Br)C(C)(C)Cl (stereo not given)
inactive: [1] 20.6% | [2] 41% | [3] 51.5% | [4] 22.4% | [5] 42.6% | [6] -22.8%

Cc1cc(Sc2ccccc2)nc2ccccc12
inactive: [1] 8.5% | [2] -12.2% | [3] 41.6% | [4] 4.1% | [5] 48.5% | [6] 12.3%

NC(=O)c1ccc([N+](=O)[O-])cc1
inactive: [1] 6% | [2] -5.15% | [3] 27.1% | [4] -24.8% | [5] -1.4% | [6] 15.3%

O=C(O)C(=Cc1ccc(Br)cc1)C(=O)O
inactive: [1] 41.5% | [2] -25.8% | [3] 13.5% | [4] 20.8% | [5] 23.1% | [6] 31.9%

CCOC(=O)/C(=C/c1cccc2ccccc12)P(=O)(OCC)OCC
inactive: [1] 36.6% | [2] 50.9% | [3] 51.7% | [4] 29.4% | [5] 37.1% | [6] 52.4%

O=c1[nH]c(-c2ccc(-c3nc4cc([N+](=O)[O-])ccc4c(=O)[nH]3)cc2)nc2cc([N+](=O)[O-])ccc12
inactive: [1] -33% | [2] -13.8% | [3] -26.7% | [4] -6.9% | [5] -24.5% | [6] -13.3%

Nc1ncnc2c1ncn2CCC(COCc1ccccc1)COCc1ccccc1
inactive: [1] 40.8% | [2] 0.4% | [3] 50.8% | [4] -10% | [5] 4.6% | [6] 11.7%

COCCOC(=O)c1ccc(C(N)=NC2CCCCC2)cc1
inactive: [1] -1.2% | [2] 4.25% | [3] 3.9% | [4] 0.95% | [5] 8.65% | [6] -0.7%

C=C(CCC(Cl)C(COS(=O)(=O)c1ccc(C)cc1)OC(CCCO[Si](c1ccccc1)(c1ccccc1)C(C)(C)C)OCC)[Si](C)(C)C (stereo not given)
inactive: [1] 68.2% | [2] 65.7% | [3] 60.6% | [4] 69.1% | [6] 58.4%
active: [5] 73%

COc1ccc2nc(NC(=O)Nc3ccc(Cc4ccc(NC(=O)Nc5nc6ccc(OC)cc6s5)cc4)cc3)sc2c1
inactive: [1] -14.4% | [2] -19.6% | [3] -10.3% | [4] 10.3% | [5] -8.65% | [6] -12%

Cc1ccc(=O)n(Cc2ccccc2)n1
inactive: [1] -8.25% | [2] -31.9% | [3] -11.8% | [4] 21.1% | [5] -12.2% | [6] 2.75%

Cc1cc2c(=O)[nH]cnc2[nH]1
inactive: [1] -5.6% | [2] -1.35% | [3] -16.7% | [4] 4.45% | [5] 13.8% | [6] -1.15%

O=C(CO)CC(=O)C(=O)Nc1ccccc1
inactive: [1] -10.8% | [2] -22.9% | [3] 1.5% | [4] 10.6% | [5] -4.15% | [6] -9.9%

CC(=O)OCC1COC(C2CC=CCC2C)O1 (stereo not given)
inactive: [1] -1.9% | [2] -8.9% | [3] -8.35% | [4] 4.05% | [5] 13.6% | [6] -7.6%

CC(C)(C)c1ccc2c(c1)C(C)(C)CCC2(C)C
inactive: [1] 12.8% | [2] 0.8% | [3] 3.05% | [4] -52.6% | [5] 8.3% | [6] 19.2%

Cc1ccc(OCC(O)CN2CCN(c3ccc(C)cc3)CC2)cc1 (stereo not given)
inactive: [1] 26.6% | [2] -10.4% | [3] 36% | [4] -35.7% | [5] 4.55% | [6] 0.05%

CC(C)CC(C)OC(=O)CC(CC(=O)OC(C)CC(C)C)C(=O)OC(C)CC(C)C (stereo not given)
inactive: [1] -6.8% | [2] -17.1% | [3] -13.1% | [4] 26.2% | [5] 20.9% | [6] -4.15%

CCOc1ccc(NCC(=O)N2CC(=O)Nc3ccccc32)cc1
inactive: [1] -19.6% | [2] -21.9% | [3] -40.4% | [4] -5.15% | [5] -42.2% | [6] -35.2%

O/N=C1\C(=C\c2ccc3c(c2)OCCO3)CCCC1C(NO)c1ccc2c(c1)OCCO2 (stereo not given)
inactive: [1] 13.1% | [2] 16.7% | [3] 29.9% | [4] 2.8% | [5] 16.9% | [6] 6.15%

O=[N+]([O-])C(/C=N/Nc1ccccc1)/C=N/Nc1ccccc1
inactive: [1] -5.95% | [2] -8.3% | [3] -20.8% | [4] -6.55% | [5] -24.6% | [6] -10.9%

CCN(CC)C1(C(F)C(F)(F)F)OCC2(CO1)COC(C(F)C(F)(F)F)(N(CC)CC)OC2 (stereo not given)
inactive: [1] -10.1% | [2] -13.4% | [3] -0.4% | [4] 2.3% | [5] 0.8% | [6] 6.6%

CC(C)CCNCC(C)(C)OC(=O)c1ccc([N+](=O)[O-])cc1
inactive: [1] 34.6% | [2] 19.2% | [3] 51.9% | [4] 31.3% | [5] 30.4% | [6] 33.2%

CC1N(/N=C/c2ccccc2)C(c2ccccc2)C(c2ccccc2)N1/N=C/c1ccccc1 (stereo not given)
inactive: [1] 11.4% | [2] 15% | [3] 17.2% | [4] 5.3% | [5] 1.75% | [6] 6.25%

CC(C)N1C(=O)c2cccc3c(Br)ccc(c23)C1=O
active: [1] 97.8% | [2] 99.3% | [3] 97.2% | [4] 98.4% | [5] 99.2% | [6] 98.5%

CCOC(=O)CCC(NC(=O)c1ccc(Nc2nc3cc(C(F)(F)F)ccc3nc2C(=O)OCC)cc1)C(=O)OCC (stereo not given)
inactive: [1] -20.1% | [2] 0.55% | [3] -14.3% | [4] -1.85% | [5] -10% | [6] 4.9%

O=[N+]([O-])c1cccc(N=Nc2ccccc2)c1
inactive: [1] -4.25% | [2] -10.3% | [3] -22.3% | [4] 18.7% | [5] -21.6% | [6] -0.95%

O=C(O)c1ccccc1NCn1c(=S)sc2ccccc21
inactive: [1] 63% | [2] 45.8% | [3] 60.6% | [4] 5.5% | [5] 43.8% | [6] 53.9%

COc1nc(NC2OC(CO)C(O)C(O)C2O)c(Br)c(=O)n1C (stereo not given)
inactive: [1] 4.4% | [2] -1.15% | [3] -3.6% | [4] -4.1% | [5] 0.75% | [6] 23%

NNc1cc(=O)[nH]c(N)n1
inactive: [1] -17.6% | [2] -18.6% | [3] -31.2% | [4] -19.1% | [5] -6.95% | [6] -29.9%
